Compound activity deposited in PubChem by National Center for Advancing Translational Sciences (NCATS).
The list is not random: actives were taken first. Their share in the collection is about 6.9%.
L3MBTL1 block – blocks human L3MBTL1. AlphaScreen L3MBTL1–H3K9me1 peptide binding. 0.66% of 230,000 active. Q9Y468. Potency, µM (doses to about 57.1 µM), usual class: inhibitors; also: nearly all actives have a fitted effect of over 60% in size
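Read-out is AlphaScreen signal from streptavidin donor and nickel chelate acceptor beads (10 ug/mL final each) bridging L3MBTL1 (50 nM) and biotinylated K9-monomethylated H3(1-15) peptide (75 nM), after 30 min compound exposure at room temperature.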
PLK1 PBD inh – blocks phosphopeptide binding to human PLK1 polo-box domain | AID 720504 | Plk1 PBD binding of FITC phosphopeptide, fluorescence polarization | Potency, µM, actives largely listed as inhibitors | 2.8% of 360,000 active; also: series mostly up to about 57 µM; nearly all actives have a fitted effect of over 65% in size
Target sequence (P53350 whole entry, looked up, the tested form may be a part): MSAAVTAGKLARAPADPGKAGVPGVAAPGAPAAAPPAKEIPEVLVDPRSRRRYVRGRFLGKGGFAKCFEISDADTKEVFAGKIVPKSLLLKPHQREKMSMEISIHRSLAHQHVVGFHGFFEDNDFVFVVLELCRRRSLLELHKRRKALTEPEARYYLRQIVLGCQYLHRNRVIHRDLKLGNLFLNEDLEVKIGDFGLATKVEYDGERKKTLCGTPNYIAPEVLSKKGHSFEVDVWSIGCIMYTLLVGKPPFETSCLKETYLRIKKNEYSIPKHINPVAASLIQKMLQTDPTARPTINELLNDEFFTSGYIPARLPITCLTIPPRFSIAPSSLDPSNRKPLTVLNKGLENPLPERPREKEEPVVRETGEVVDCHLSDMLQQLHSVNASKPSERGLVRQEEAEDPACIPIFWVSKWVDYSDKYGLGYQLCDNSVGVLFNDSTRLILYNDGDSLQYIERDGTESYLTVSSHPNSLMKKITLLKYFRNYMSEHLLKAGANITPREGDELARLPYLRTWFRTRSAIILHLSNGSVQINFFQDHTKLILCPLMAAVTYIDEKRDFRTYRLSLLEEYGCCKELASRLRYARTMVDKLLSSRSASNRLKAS
HP1b binding inh – blocks HP1-beta chromodomain binding to methylated histone tails. 0.56% of 390,000 active. AlphaScreen HP1-beta / biotin-H3K9me3 peptide binding. P83916. Potency, µM (top dose mostly 114 µM), hits mostly inhibitors; also: nearly all actives have a fitted effect of over 70% in size
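AlphaScreen: HP1-beta (50 nM) preformed 30 min with biotin-H3(1-18)K9me3 peptide (50 nM) in PBS pH 7.4, 0.01% Tween-20. Compound added for 30 min at RT, then streptavidin donor/nickel chelate acceptor beads (10 ug/mL) for 30 min.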
VDR inh – vitamin D3 receptor (human) inhibition; P11473; VDR-SRC2-3 peptide fluorescence polarization, 2 h; Potency, µM, usual class: inhibitors; 0.93% of 400,000 active
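The screen uses fluorescence polarization to detect compounds that interfere with recruitment of the SRC2-3 coactivator peptide to VDR; plates are read after 2 h at room temperature.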
BAZ2B block – BAZ2B (human) inhibition; Q9UIF8; AlphaScreen BAZ2B-H3K14Ac peptide displacement; Potency, µM (doses to about 114 µM), usual class: inhibitors; 4.4% of 360,000 active; also: nearly all actives have a fitted effect of over 60% in size
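BAZ2B 50 nM plus b-H3(5-23)K14Ac 50 nM, PBS pH 7.4/0.01% Tween-20, 30 min RT; compound added (max 110 uM), 30 min RT; streptavidin donor/Ni-chelate acceptor beads 10 ug/mL final, 20 min dark; AlphaScreen read.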
JMJD2A Tudor inh – JMJD2A Tudor domain (human) inhibition | O75164 | AlphaScreen JMJD2A-Tudor / H3K4me3 peptide binding | Potency, µM (series often up to 114 µM), hits mostly inhibitors | 4.4% of 390,000 active | AID 504339; also: nearly all actives have a fitted effect of over 50% in size
Numbers stand for hits; – = inactive; ? = inconclusive; · = no result shown; [ ] = dose if it differs, or a comment. Calls follow the shape of the dose curve; as a rule, active = well fitted curve in the direction sought with a large enough effect; inconclusive = small, poorly fitted or top-dose-only effect, or another doubt; inactive = no such curve, though single readings can be large; an effect the other way counts as inactive or inconclusive.

SMILES	L3MBTL1 block	PLK1 PBD inh	HP1b binding inh	VDR inh	BAZ2B block	JMJD2A Tudor inh
CCn1c(SCc2ccccc2C)nc(=O)c2c(C(=O)OC)cc(C3CC3)nc21	·	·	–	–	–	–
CCc1sc(C(=O)Nc2nccs2)cc1C	·	–	–	–	–	–
CCCCN(CCCC)C(=S)N/N=C/c1c(C)[nH]n(-c2ccccc2)c1=O	–	–	–	–	10µM	79µM
CCOCCCNC(=S)N1CCN(CC)CC1	–	–	?	–	50µM	25µM
COc1ccc(Cl)cc1-n1c(N)c(C(N)=O)sc1=S	–	11.9µM	?	79.4µM	–	?
COc1ccc(OC)c(C(O)c2coc3ccc(O)c(CN4CCOCC4)c23)c1 (stereo not drawn)	–	–	–	–	–	89µM
CCn1c(NC(C)=O)nc2ccccc21	–	–	–	–	–	40µM
CCC1CN(C(=O)Nc2cccc3c2CCCC3)c2cc(C)ccc2O1 (stereo not drawn)	·	·	–	–	–	–
Cc1ccccc1-c1ccc2ncnc(-n3ccnc3)c2c1	·	·	·	14.1µM	·	·
CC(C)CC(O)C(=O)Nc1cc(C(F)(F)F)ccc1Cl (stereo not drawn)	·	·	·	·	·	–
CN(C)C(=O)c1ccc(-c2ccc3ncnc(N4CCOCC4)c3c2)cc1	·	·	·	–	·	·
Cc1ccccc1/C=C1\SC(=S)N(/N=C/c2cc([N+](=O)[O-])ccc2O)C1=O	·	?	–	–	22µM	?
COc1ccccc1C=NN1C(=O)CSC1=S	·	–	?	–	·	?
COc1ccc(NC(c2ccccc2)c2ccncc2)cc1 (stereo not drawn)	·	–	–	–	71µM	45µM
O=C(NCc1ccco1)C1CCN(C(=O)Cc2ccccc2)CC1	–[11.4 µM]	–	–	–	–	–
COc1cccc(CNCC(O)COc2ccc(C(=O)c3ccccc3)cc2)c1 (stereo not drawn)	·	–	?	–	50µM	56µM
CC(C)CN(C(=O)COC(=O)c1ccc2c(c1)NC(=O)CS2)C1CCS(=O)(=O)C1 (stereo not drawn)	–	21.2µM	?	–	–	–
CC(=O)c1cccc(NC(=O)c2nccnc2C(=O)O)c1	–	–	–	–	–	20µM
c1coc(-c2nnc3sc(C4CCCCC4)nn23)c1	–	10.6µM	–	–	–	?
CO[C@H]1C=CO[C@@]2(C)Oc3c(C)c(O)c4c(O)c(c(C=NN5CCN(C)CC5)c(O)c4c3C2=O)NC(=O)C(C)=CC=C[C@H](C)[C@H](O)[C@@H](C)[C@@H](O)[C@@H](C)[C@H](OC(C)=O)[C@@H]1C	–	–	–	?	45µM	?
O=c1c2ccccc2nc(-c2ccccc2)n1Cc1ccccc1	–	–	–	–	–	–
CS(=O)(=O)N1CCN(Cc2ccc(C(F)(F)F)cc2)CC1	·	–	?	–	?	1.6µM
Cc1c(CC(=O)N2CCN(C(=O)C3COc4ccccc4O3)CC2)c(=O)oc2cc(O)c(Cl)cc12 (stereo not drawn)	·	–	–	–	–	–
CCN1/C(=C/C=C/C=C/c2sc3ccccc3[n+]2CC)Sc2ccccc21	?	·	·	?	11µM	·
COc1ccc(O)c(-c2nc3ccccc3c(=O)n2Cc2ccccc2)c1	·	·	·	·	·	79.4µM
SMILES	L3MBTL1 block	PLK1 PBD inh	HP1b binding inh	VDR inh	BAZ2B block	JMJD2A Tudor inh
CCOc1cccc(/C=N/N2CCN(c3ccc(Cl)cc3)CC2)c1O	·	–	–	–	?	–
Cn1c(-c2cccc(Br)c2)cnc1NCc1ccccc1O	–	–	?	–	50.1µM	20µM
CSc1cccc(NC(=S)N(CCCN2CCCC2)Cc2cccn2Cc2ccc(Cl)cc2)c1	·	–	–	–	25µM	20µM
O=C(Nc1ccc(Oc2ccc(NC(=O)c3ccco3)c(NC(=O)c3ccco3)c2)cc1)c1ccco1	–	–	5.01µM	–	–	–
Cc1ccc(-c2c(C#N)c(N)nc3c2CCCC3)o1	?	–	–	–	?	–
Cc1nc2sc(C(c3ccco3)N3CCN(C(c4ccccc4)c4ccccc4)CC3)c(O)n2n1 (stereo not drawn)	?	–	–	–	?	50.1µM
COc1cc2cccc(OC)c(=O)c2c(OC)c1OC	–	–	–	–	–	–
CCOC(=O)C1CCN(C(C(=O)NC2CCCCC2)c2ccc(OC)cc2)CC1 (stereo not drawn)	·	26.7µM	–	–	–	–[11.4 µM]
Cc1ccc(NC(=O)N2CCC(NC(=O)c3cccc(C)c3)CC2)cc1	·	–	?	–	50.1µM	39.8µM
O=C(CCN1C(=O)/C(=C/c2cccs2)SC1=S)Nc1ccc(O)cc1	·	–	–	–	–	–
Cc1c(C(=O)N2CCN(c3cccc(Cl)c3)CC2)cccc1[N+](=O)[O-]	–	29.9µM	–	?	?	?
CCn1c(-c2cccc(S(=O)(=O)N3CCCC3)c2)n[nH]c1=S	·	–	–	–	–	6.31µM
S=c1[nH]nc(CCCc2n[nH]c(=S)o2)o1	·	21µM	?	–	–	2.8µM
Cc1cccc(NC(=O)CSc2nc3ccccc3nc2N2CCOCC2)c1C	·	·	–	–	–	–
Cc1c(NC=C(C#N)C#N)c(=O)n(-c2ccccc2)n1C	–	–	–	–	–	–
O=C(c1ccc(F)cc1)C1CCN(C(=S)Nc2ccc(F)cc2)CC1	–	–	–	–	–	–
OCc1ccccc1SSc1ccccc1CO	·	0.267µM	?	8.91µM	·	14.1µM
CCn1c2ccccc2c2cc(NC(=O)C(C)Oc3ccc(OC)cc3)ccc21 (stereo not drawn)	–	–	–	–	–	–
COc1ccc(OC)c(C(=O)N2CCC(n3nccc3NC(=O)CC(C)C)CC2)c1	·	–	–	–	–	–
Cc1ccc2nc(-c3ccc(N=Nc4cc(S(=O)(=O)O)c5ccccc5c4O)cc3)sc2c1S(=O)(=O)O	·	·	14.1µM	–	·	17.8µM
CCCNc1nc(C)cc(-c2cc(C(=O)Nc3ccccc3)on2)n1	·	–	–	–	·	–
COc1ccc(Cl)cc1NC(=O)CN(C)S(=O)(=O)c1ccc(Br)s1	·	·	–	–	–	–
CC(/C=C1\SC(=S)N(NS(=O)(=O)c2ccccc2)C1=O)=C\c1ccccc1	–	–	–	?	45µM	?
COc1ccc(OC)c(CNCCNC(=O)c2ccco2)c1	·	·	·	·	56µM	·
COc1ccc(C(=O)c2sc(Nc3cc(Cl)ccc3C)nc2N)cc1OC	·	·	–	–	?	22µM
SMILES	L3MBTL1 block	PLK1 PBD inh	HP1b binding inh	VDR inh	BAZ2B block	JMJD2A Tudor inh
COc1ccc(/C=C/C(=O)Nc2ccc3nc4c(c(Nc5ccc(OC)c(OC)c5)c3c2)CCCC4)cc1	·	·	?	–	8.9µM	22µM
O=C(O)Cn1nnc(-c2cccs2)n1	–	–	–	–	–	–
CC1CN(c2nc(N(C)c3ccccc3)nc(N)c2[N+](=O)[O-])CC(C)O1 (stereo not drawn)	·	–	?	–	–	?
O=C(c1ccccc1)N1CCN(c2ccc([N+](=O)[O-])cc2-n2cccc2)CC1	·	–	–	–	28µM	?
COc1ccc(-c2cn3cccnc3n2)cc1NC(=O)c1cc(C)cc(C)c1	·	·	–	–	–	–
CN1CCN(/C=N/c2c(C#N)cnn2-c2ccccc2)CC1	–[11.4 µM]	27µM	–	–	–	–[11.4 µM]
